Shiga toxin inh – A qHTS for Small Molecule Inhibitors of Shiga Toxin | Vero cells, Shiga toxin protein synthesis inhibition reporter | inhibition, % at 38.7 µM | hit rate 9.2% among 290,000 | AID 2315, 2010; in the data active = inhibition mostly above about 28%, no sharp cut-off; inactive = mostly below about 43%; also: 0% is about no effect
Cycloheximide cs – Cycloheximide Counterscreen for Small Molecule Inhibitors of Shiga Toxin | cell reporter, cycloheximide protein synthesis inhibition counterscreen | max response, % | hit rate 12% among 300,000; in the data active = max response mostly above about 13%, no sharp cut-off; inactive = mostly below about 14%; also: read at 38.3 µM for the half of the compounds with a filed dose; 0% is about no effect
Pf growth 96h – Primary qHTS for delayed death inhibitors of the malarial parasite plastid, 96 hour incubation | P. falciparum luciferase reporter growth, 96 h | Potency, µM (highest dose often 28.7 µM), for the others: at the highest dose activity change, negative = inhibition, most hits filed as inhibitors | hit rate 6.9% among 320,000; also: potency is read from the fitted curve at half-maximal effect; % is scaled to controls: 0 for no effect and ±100 for the full control effect
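P. falciparum expressing integrated firefly luciferase grown in erythrocytes (2% hematocrit, 0.05% parasitemia final) with compounds for 96 hours at 37 C, 5% CO2. Growth inhibition read as loss of luminescence after adding luciferase detection reagent.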
Pf growth 48h – Primary qHTS for delayed death inhibitors of the malarial parasite plastid, 48 hour incubation; P. falciparum luciferase growth in erythrocytes, 48 h; AID 504832, 2011; Potency, µM (top dose mostly 28.7 µM), inactives show at the top dose activity change, negative = inhibition, actives largely listed as inhibitors; hit rate 5.9% among 310,000; also: potency is read from the fitted curve at half-maximal effect; % is scaled to controls: 0 for no effect and ±100 for the full control effect
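Compounds are pin-transferred into medium, infected erythrocytes (2% hematocrit, 0.1% parasitemia final) are added, and plates sit one parasite generation at 37 C in 5% CO2. Detection reagent is then added and luminescence measured.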
Starred values were filed as active, the others as inactive; ? = inconclusive; nt = not tested or not shown. Rows were chosen to be rich in hits. Some 21% of all compounds tested hit in one or more screens of this group. Unless noted, calls follow the shape of the dose curve; as a rule, active = well fitted inhibition curve with a large enough effect; inconclusive = small, poorly fitted or top-dose-only effect, or another doubt; inactive = no such curve, though single readings can be large or run the other way.

SMILES	Shiga toxin inh	Cycloheximide cs	Pf growth 96h	Pf growth 48h
COC(=O)c1cc(-c2cc(OC)ccc2OC)nc2c1c(=O)n(C)c(=O)n2Cc1ccccc1	-6	5	2.1µM*	?
COc1cccc(/C=C2\SC(=S)N(N3CCOCC3)C2=O)c1OC	15	23*	31%	18%
Cc1ccc(NC(=O)Cc2noc3ccccc23)c(C)c1	32*	12	65%	25%
Cc1ccc(S(=O)(=O)Nc2cc(C)cn(Cc3ccc(F)cc3)c2=O)cc1	3	-3	?	0.21µM*
COc1ccc(C(=O)NC(=S)NCc2ccco2)cc1	44*	22*	3%	14%
Cc1ccc(C(=O)NNC(=O)Cc2cccs2)cc1	29	20*	45%	54%
O=C1CSC(=NC2CCCCC2)N1	-7	-2	?	5%
COc1ccc(NC(=O)C2CCN(S(=O)(=O)c3ccc(Br)s3)CC2)cc1OC	-3	-2	?	?
COc1ccc(-c2nc(C#N)c(NCc3ccccc3Cl)o2)cc1OC	26	16	0.59µM*	?
COc1cccc(NC(=S)N2C3CCCC2CC(NC(=O)C2CC2)C3)c1 (stereo not given)	12	7	3%	12%
Cc1ccc(S(=O)(=O)c2nc(NN(C)C)sc2Cl)cc1	12	-2	2%	-10%
Clc1ccc2nnnc(-c3ccccc3)c2c1	98*	52*	?	?
CC(C)(C)c1cc(C(=O)NNc2cc(C(F)(F)F)ccc2Cl)n(Cc2ccccc2)n1	43*	28*	12µM*	13µM*
C=CCNc1nc(N)c([N+](=O)[O-])c(NCc2ccccc2)n1	-9	1	?	-29%
COc1cc(C(=O)Nc2nnc(C3=COCCO3)o2)cc(OC)c1OC	-4	-3	13%	-23%
CCOc1nc(N=C(N)N)nc2c(C)cccc12	-9	-5	0.59µM*	8.3µM*
c1ccc2nc(SCc3cn4ccccc4n3)cnc2c1	64*	40*	?	0%
O=C(O)/C=C/c1ccc(S(=O)(=O)Nc2ccccc2C(=O)Nc2ccc(F)cc2)cc1	-6	5	-5%	?
COc1ccc(S(=O)(=O)NCC(c2ccc(C)cc2)N2CCN(C)CC2)cc1 (stereo not given)	nt	nt	22%	-25%
COc1ccc2nc(N=NC3=C(O)CC(C)(C)CC3=O)sc2c1	44	28*	93%	68%
Cc1ccc(C(=O)/C=C/c2cn(CC(O)CN3CCOCC3)c3ccccc23)cc1 (stereo not given)	29	30*	12µM*	?
COc1ccc(/C=c2/sc3nc(-c4ccccc4)c(-c4ccccc4)n3c2=O)cc1	-11	0	9%	3%
CC1CC(C)CN(C(=O)c2nn(C)c3c2CSc2ccccc2-3)C1 (stereo not given)	5	0	5.9µM*	?
Cc1cc(/C=N\NC(=O)COc2cccc3cccnc23)c(C)n1-c1ccc(Br)cc1	-13	-1	2.3µM*	5.9µM*
Cc1cccc2c1-c1sc(C(=O)Nc3nccs3)cc1CO2	118*	66*	8.3µM*	nt
SMILES	Shiga toxin inh	Cycloheximide cs	Pf growth 96h	Pf growth 48h
CC(=O)C1=C(O)C(=O)N(c2ccccn2)C1c1ccc(Cl)cc1 (stereo not given)	66*	27*	-17%	0%
O=C(CNC(=O)c1cccs1)N/N=C/c1c(F)cccc1Cl	37*	16*	3%	54%
CCC1(c2ccccc2)NC(=O)N(CC(=O)NC2(C#N)CCCCC2)C1=O (stereo not given)	nt	nt	8%	0%
Cn1c(-c2ccc(F)cc2)cnc1SCC(=O)N1CCCCC1	38	33*	3%	nt
COc1ccc(Cl)cc1S(=O)(=O)N1CCC(C(=O)NCc2ccco2)CC1	-16	1	-17%	?
Cc1nnc(SCc2ccc(F)cc2Cl)s1	69*	41*	152%	95%
O=C(Nc1cccc(Cl)c1)N1CCN(Cc2ccccc2)CC1	41*	21*	-13%	59%
CC(C)Cn1[nH]c2c3c(ccc2c1=O)C(=O)c1ccccc1C3=O	61	27*	?	10µM*
CC(=O)Nc1ccc(OCCOCCOc2ccc(NC(C)=O)cc2)cc1	nt	nt	-6%	5%
O=Cc1cccn1-c1ccccc1	-2	-6	-10%	38%
CSc1cccc(N2CC(C(=O)Nc3ccccc3N3CCCC3)CC2=O)c1 (stereo not given)	nt	nt	12%	?
Cc1ccc(NC(=O)c2ccc(OCC3CCCO3)cc2)c(C)c1 (stereo not given)	5	16	337%	40%
CCCN1CCN(C(=O)Cn2nc(CC)n3c(cc4sccc43)c2=O)CC1	-6	1	0%	1%
Cc1ccc(C(=O)NC(=S)NCc2ccccc2)cc1	45	16*	?	86%
COC(=O)c1cc(Nc2cc(C)nc3ncnn23)cc(C(=O)OC)c1	-13	-4	-27%	16%
CCOc1ccc(S(=O)(=O)N2CCC(C(=O)NCc3ccco3)CC2)cc1C	-2	-4	1.9µM*	?
CCC1(c2ccccc2)C(=O)NCNC1=O	-2	-2	-9%	5%
COc1ccc(Cl)cc1NC(=O)CN1CCc2ccccc2C1	-10	1	?	?
Cc1ccc(NC(=O)Nc2cnc3ccccc3c2)cc1	45*	30*	23%	?
CCOc1ccc(NC(=O)c2cccc3c2C(=O)N(Cc2cccnc2)C3)cc1	-4	0	2%	?
Cc1cc(N2C(=O)C(=O)/C(=C(/O)c3ccc(F)cc3)C2c2cccc(Br)c2)no1 (stereo not given)	-3	1	-8%	10%
CC1=CC(C)(C)NC(=S)N1C(C)c1ccccc1 (stereo not given)	-7	-6	12%	?
S=c1[nH]nc(-c2ccncc2)n1/N=C/c1cccc(Cl)c1	-3	1	5%	?
Clc1ccc(C2[C@H]3CN(Cc4ccc(-c5ccccc5)cc4)[C@H](c4ccccc4)C34CC2(c2ccccc2)C4)cn1 (stereo not given in full)	14	0	-24%	?
COC(=O)c1cc(C(=O)OCC(=O)NC2CCCC2)cc([N+](=O)[O-])c1	8	1	3%	nt
CCc1cc2cc(C(=O)Nc3ccccc3F)sc2s1	97*	30*	9.3µM*	204%
N/C(=N\OC(=O)Cc1ccccc1[N+](=O)[O-])c1cccc(Br)c1	27	18*	27%	24%
O=C1NC(=O)C(c2cn(-c3ccccc3)nc2-c2ccc(F)cc2)N1 (stereo not given)	-6	-3	?	4.7µM*
CC(Sc1nc(-c2ccc(F)cc2)cs1)C(=O)Nc1ccc(Cl)cn1 (stereo not given)	-10	-1	?	19%

High-throughput results from PubChem.
